# Screening results as filed in PubChem BioAssay.
# Only some compounds are listed: those with a hit (about 1.4% of all), similar ones and a draw of the others.
# Polio RdRp inh = poliovirus RdRp elongation inhibitors, primary screen, biochemical, fluorescence polarization, total intensity; Genome polyprotein (Poliovirus type 1 (strain Mahoney)), P03300; poliovirus polymerase elongation; stronger effect = lower value; % elongation, % (compound at 16.7 µg/mL); 150,000 tested, 0.66% active; in the data active = % elongation below about 90%
# AID504770 = growth inhibition of E. coli YBA685, primary screen, V. cholerae RctB inhibitors. z-score (no concentration beside the values). 130,000 tested, 0.27% active. E. coli YBA685 rctB-dependent plasmid, OD600 growth, 3 h; stronger effect = lower value; in the data active = z-score below about -2, passing the limit was not always enough
# MenB inh = M. tuberculosis MenB inhibitors, primary screen, biochemical, absorbance. 1,4-dihydroxy-2-naphthoyl-CoA synthase (Mycobacterium tuberculosis (strain ATCC 25618 / …. MenB enzyme assay, absorbance read-out. inhibition, % (no concentration beside the values). 100,000 tested, 0.43% active; in the data active = inhibition above about 21%, passing the limit was not always enough
# Mtb MbtI inh = MbtI salicylate synthase inhibitors, primary screen, biochemical, fluorescence intensity. 100,000 tested, 0.89% active. purified MbtI enzyme, fluorescence intensity read-out. inhibition, % (concentration not given with the values). P9WFX0; in the data active = inhibition mostly above about 56%, no sharp cut-off; inactive = mostly below about 77%
# Target sequence (P9WFX0 whole entry, looked up): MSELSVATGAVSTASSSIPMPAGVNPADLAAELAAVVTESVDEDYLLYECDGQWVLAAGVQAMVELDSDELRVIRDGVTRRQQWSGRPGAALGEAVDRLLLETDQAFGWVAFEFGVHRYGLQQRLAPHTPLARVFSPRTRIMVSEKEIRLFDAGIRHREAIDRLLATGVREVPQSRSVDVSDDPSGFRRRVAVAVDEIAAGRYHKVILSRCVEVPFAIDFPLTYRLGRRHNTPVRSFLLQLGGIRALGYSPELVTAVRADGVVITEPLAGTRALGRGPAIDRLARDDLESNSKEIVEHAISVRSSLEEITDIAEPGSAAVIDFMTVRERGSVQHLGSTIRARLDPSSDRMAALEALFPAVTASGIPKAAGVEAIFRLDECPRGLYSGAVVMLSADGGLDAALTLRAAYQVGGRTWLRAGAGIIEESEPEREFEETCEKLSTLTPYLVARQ
# Hits are given with their value; n = inactive; x = no result given; ! = a repeat was not active.
SMILES,Polio RdRp inh,AID504770,MenB inh,Mtb MbtI inh
CN(C)CCCNCc1ccco1,n,n,n,n
Oc1c(C(c2ccc(F)cc2)N2CCCC2)ccc2cccnc12 (stereo not drawn),x,n,x,x
O=C(CSc1ccc(Cl)cc1)c1ccco1,n,n,x,61.1
O=C(CCCn1sc2ccccc2c1=O)NCCC1=CCCCC1,n,n,n,94
O=C1N/C(=N/N=C/c2ccco2)SC1Cc1ccc(SC(F)F)cc1 (stereo not drawn),n,n,n,n
Cc1n[nH]c(=S)n(/N=C/c2ccccc2)c1=O,n,n,n,n
COc1ccc2[nH]c(=O)c(CN(Cc3ccc4c(c3)OCO4)Cc3nnnn3CCc3ccccc3)cc2c1,n,n,n,n
CN(C)CCC(=O)c1ccc2c(c1)OCO2,n,n,n,n
O=C(O)c1ccc2c(c1)sc1nc(-c3ccc(F)cc3)cn12,n,n,n,n
CC(=O)NS(=O)(=O)c1ccc(NC(=O)c2ccc(C)c(C)c2)cc1,n,n,23,n
CC1=NN(c2ccccc2)C(=S)/C1=C\N1CCCCC1,n,n,n,97.6
CCN(CC)c1ccc(NS(=O)(=O)c2cc3[nH]c(=O)c(=O)[nH]c3cc2C)c(C)c1,85,x,x,x
CN1C(=O)Cc2cc(S(=O)(=O)CCC(=O)Nc3cccc(C(F)(F)F)c3)ccc21,n,x,x,x
O=c1cc(-c2ccccc2)oc2cc(Cl)ccc12,x,n,x,x
C=CC1=C(C(=O)O)N2C(=O)[C@@H](NC(=O)/C(=N\O)c3csc(N)n3)[C@H]2SC1 (stereo in doubt),n,-5.1,n,n
CCc1cccc(NC(=O)C2COc3ccccc3O2)c1 (stereo not drawn),n,n,n,n
CC1=C(C(=O)Nc2ccccc2C(=O)NC(C)(C)C)SCCO1,n,n,n,n
Cc1ccc(C2(C)NC(=O)N(CC(=O)C(C)(C)C)C2=O)cc1 (stereo not drawn),n,n,n,n
CCC(C)n1c(=O)[nH]c2c1c(=O)n(C)c(=O)n2C (stereo not drawn),x,n,x,n
CCS(=O)(=O)c1ccc2oc(SCC(=O)NCc3ccccc3)nc2c1,n,n,n,n
O=c1c(Cl)c(Cl)cnn1-c1ccccc1,x,n,x,n
S=c1[nH]c2ccccc2n1-c1ccccc1,78,n,n,92
CCc1ccccc1Nc1nc(-c2c(C)nc3sccn23)cs1,n,n,n,n
O=C(c1cccnc1Nc1ccccc1F)N1CCCCC1,n,n,38.8,n
NC(=O)C1CCN(C(c2ccc(F)cc2)c2nnc(-c3ccccc3)o2)CC1 (stereo not drawn),n,n,n,n
SMILES,Polio RdRp inh,AID504770,MenB inh,Mtb MbtI inh
Cc1cccc(NS(=O)(=O)c2ccc(-c3cc(C(F)(F)F)no3)s2)c1,n,n,n,n
Cn1cnnc1SCc1ccc(C(=O)n2ncc(C#N)c2N)cc1,88,n,n,n
CSc1sc(C(=O)Sc2ccccc2)cc1S(=O)(=O)C(C)C,82.0,n,n,n
S=c1[nH]nc(-c2ccncc2)n1-c1ccc2c(c1)OCO2,n,n,n,62.3
Cn1c(=S)[nH]c2ccccc21,n,n,n,101.4
COc1ccc(-c2cn3nc(N4CCCC(C(=O)Nc5cc(Cl)ccc5C)C4)sc3n2)cc1 (stereo not drawn),n,n,n,n
N#CC1=C(SCC(=O)N(c2ccccc2)c2ccccc2)NC(=O)CC1c1ccco1 (stereo not drawn),x,n,x,x
CCOC(=O)c1c(NC(=O)c2ccc(S(=O)(=O)N(CCOC)CCOC)cc2)sc2c1CC(C)(C)NC2(C)C,83,x,x,x
CC(=O)Nc1cccc(SSc2cccc(NC(C)=O)c2)c1,n,n,n,97.1
CCS(=O)(=O)c1ccc(OC)c(-n2c(O)c[nH]c2=O)c1,n,n,n,n
CC(C)N(C(=O)Cn1c(-c2cccnc2)ccc(C#N)c1=O)C(C)C,n,n,n,n
O=C(c1cc(=O)[nH]c2ccccc12)N1CCSC1=NCCc1ccccc1,64,n,n,n
COc1cc(CN2CCc3nc(N4CCN(c5ccccn5)CC4)ncc3C2)cc(OC)c1OC,n,x,x,x
C=COC(=O)CSc1nc(C)cc(C)c1C#N,86,n,n,x
NC(=O)c1ccsc1NC(=O)Cc1ccc(S(=O)(=O)N2CCOCC2)s1,n,-5.4,n,n
CC1(C)c2sc(=O)[nH]c2SC2C(=O)N(c3ccc(Br)cc3)C(=O)C21 (stereo not drawn),n,n,n,n
O=C1CCCC(O)=C1N=Nc1ccccc1C(=O)O,n,n,n,n
N#CCc1nc(-c2cccc(Cl)c2)n[nH]1,n,n,n,74
CCOC(=O)c1c(NC(=O)c2ccc(S(=O)(=O)N3CCCC(C)C3)cc2)sc2c1CC(C)(C)NC2(C)C (stereo not drawn),n,x,x,x
CN(Cc1ccccc1)S(=O)(=O)c1ncn[nH]1,x,n,x,n
N#Cc1c(SCC(=O)NCCc2ccccc2)sc2c(=O)[nH]c(=O)[nH]c12,n,n,n,n
Nc1[nH]ncc1-c1ccc(-n2cccc2)cc1,x,n,x,x
CN(C)CCC(=O)c1ccc(Br)cc1,n,n,n,69
COC(=O)c1c(NC(=O)COc2ccc(OC)cc2)sc2c1CCCC2,x,n,x,x
Cc1ccc(-c2n[nH]c(=S)n2C)cc1,n,n,n,n
SMILES,Polio RdRp inh,AID504770,MenB inh,Mtb MbtI inh
Nc1nonc1C(=O)N1CCCC1,n,n,46,n
C=CCN(CC=C)C(=O)c1cccc(OC)c1,n,n,n,x
COc1cc2cc3c4cc(OC)c(OC)cc4cc[n+]3c(C)c2cc1OC,88,n,n,n
O=C(O)CN1C(=O)CC(c2ccccc2)Sc2ccccc21 (stereo not drawn),x,n,x,x
CC(NC(=O)c1ccc(F)cc1)C(=O)O (stereo not drawn),n,n,38.4,n
Cc1ccc(S(=O)(=O)Nc2ccc(N=NN3CCCCC3)cc2)cc1,n,-6.8,n,n
N#C/C(=C(/O)CSc1n[nH]c(=O)[nH]c1=O)c1nc2ccccc2[nH]1,n,n,n,77.3
Nc1nonc1/C(=N/O)N1CCCC1,n,n,n,n
O=C1c2ccccc2C(=O)N1c1ccccc1,n,n,n,n
NC(=S)NNc1ccc(S(N)(=O)=O)cc1,n,n,n,51
Cn1c(SCC(=O)NCCC2=CCCCC2)nc2sccc2c1=O,n,n,n,n
CC(=O)NCc1ccc(-c2csc(N)n2)o1,n,n,n,n
O=C(CSc1nncc(=O)[nH]1)Nc1cccc(Cl)c1,n,n,n,72.8
COC(=O)C1CCN(C(c2ccc(F)cc2)c2ccc(F)cc2)CC1,n,n,20.5,n
O=C1CC(Sc2ccccc2)C(=O)N1c1ccccc1 (stereo not drawn),n,n,n,64.5
CCOC(=O)c1c(NC(=O)c2cc(-c3ccc(Cl)cc3)on2)sc(C)c1C,n,x,x,x
FC(F)(F)c1cccc(N2CCN(C(=S)Nc3ccc4c(c3)OCO4)CC2)c1,n,n,n,n
O=S(=O)(Nc1cccc(-c2ccc(N3CCCCC3)nn2)c1)c1ccc2c(c1)OCCO2,n,n,n,n
CCn1cc2c(n1)-c1c(oc(C(=O)Nc3ccc(Cl)cc3)c1C)CC2,88,n,n,n
O=C1OCCN1/N=C/c1ccc([N+](=O)[O-])o1,n,-4.3,n,n
